Measurements from PubChem BioAssay (EPA / NIEHS).
The source made the active and inactive calls. The calls were made as follows: active = hit-call score of the fitted dose curve at least 0.9, where 1 is the maximum; inactive = score below 0.9.

Columns and labels:
[1] = ATG_CRE_CIS: Attagene CIS-FACTORIAL HepG2 Assay for human cAMP Responsive Element (CRE) binding protein 3 (AID 2282926); conditions: HepG2 CRE cis-reporter, Attagene multiplexed mRNA; actives raise or lower the signal
Procedure, shortened: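 HepG2 cells transiently transfected with a multiplexed reporter library (CRE-driven unit among them) were dosed for 24 h. Reporter mRNA was quantified by RT-PCR, fluorescent labelling, HpaI digestion and capillary electrophoresis, with bidirectional fitting against DMSO baseline.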

[2] = ATG_DR4_LXR_CIS: Attagene CIS-FACTORIAL HepG2 Assay for human Liver X Receptor (LXR), DR4 submotif (AID 2282929); conditions: HepG2 Attagene DR4 cis-reporter, mRNA transcription; actives raise or lower the signal
Procedure, shortened: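 Cells were transfected with multiple reporter transcription units, exposed to chemicals for 24 hours, then lysed for RNA. Reporter mRNA induction was measured by RT-PCR with capillary electrophoresis detection and fitted in both directions relative to DMSO.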

[3] = ATG_AP_2_CIS: Attagene CIS-FACTORIAL HepG2 Assay for human Activator Protein 2 (AP-2) (AID 2282932); conditions: HepG2 AP-2 cis-reporter, Attagene transcription factor profiling; actives raise or lower the signal
Procedure, shortened: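 HepG2, transient MRTU transfection, cis-regulated reporters; 24 h compound exposure; RNA isolated, RT-PCR, 6-FAM labelling, HpaI digest, CE fluorescence. DMSO = negative control/baseline, bidirectional fit.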

[4] = ATG_BRE_CIS: Attagene CIS-FACTORIAL HepG2 Assay for human Bone Morphogenetic Protein (BMP) Response Element (BRE) (AID 2282933); conditions: HepG2 BMP response element reporter, Attagene transcription factor profiling; actives raise or lower the signal
Procedure, shortened: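 Transient MRTU transfection of human HepG2 liver cells; 24 h compound treatment; total RNA isolated, reverse-transcribed, PCR-amplified, 6-FAM labelled, HpaI-cut, capillary electrophoresis. DMSO = negative control/baseline, bidirectional fit.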

[5] = target: Transcription factor E2F1 (Homo sapiens) (UniProt Q01094); assay: ATG_E2F_CIS: Attagene CIS-FACTORIAL HepG2 Assay for human E2F Transcription Factor 1 (AID 2282935); conditions: HepG2 Attagene cis-reporter, E2F reporter RNA transcripts; actives raise or lower the signal
Procedure, shortened: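 Cis-element reporter mRNA induction in transiently transfected HepG2, 24 h exposure. Activity fitted in both directions relative to DMSO negative control.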

[6] = ATG_E_Box_CIS: Attagene CIS-FACTORIAL HepG2 Assay for human Enhancer Box (E-box) (AID 2282936); conditions: HepG2 E-box cis-reporter transcription, actives raise or lower the signal
Procedure, shortened: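 Cells: HepG2 (human liver), transient MRTU transfection. Exposure 24 h. RNA → oligo(dT) RT → PCR → 6-FAM label → HpaI → CE. Activity fitted both directions relative to DMSO.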

[7] = ATG_M_19_CIS: Attagene CIS-FACTORIAL HepG2 Assay for M19 Transcription Factor (Internal Marker) (AID 2282939); conditions: HepG2 Attagene CIS-FACTORIAL M19 internal marker reporter; actives raise or lower the signal
Procedure, shortened: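 Transfect HepG2 with MRTU reporter library → dose chemical, 24 h → isolate total RNA, reverse-transcribe with oligo(dT) → PCR, 6-FAM label, HpaI cut (2 h, 37 C) → capillary electrophoresis. Bidirectional fit vs DMSO.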

[8] = ATG_Ets_CIS: Attagene CIS-FACTORIAL HepG2 Assay for human Erythroblast Transformation Specific (ETS) (AID 2282941); conditions: HepG2 ETS cis-reporter transcription, actives raise or lower the signal
Procedure, shortened: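 Human HepG2 hepatoma cells were transiently transfected with promoter-driven reporter constructs and treated for 24 hours. Reporter transcripts were quantified by RT-PCR with fluorescent primer extension; bidirectional curve fitting used DMSO as reference.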

[9] = target: Hepatocyte nuclear factor 3-beta (Homo sapiens) (UniProt Q9Y261); assay: ATG_FoxA2_CIS: Attagene CIS-FACTORIAL HepG2 Assay for human Forkhead box A2 (FOXA2) (AID 2282942); conditions: HepG2 cis-reporter transcription factor activity, 24 h; actives raise or lower the signal
Procedure, shortened: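 Endogenous transcription factor activity was read in HepG2 cells carrying transiently transfected cis-promoter reporter units. After 24 h dosing, reporter mRNA was quantified by RT-PCR and capillary electrophoresis, and values fitted bidirectionally versus DMSO.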

[10] = ATG_FoxO_CIS: Attagene CIS-FACTORIAL HepG2 Assay for human Forkhead box O (FoxO) (AID 2282943); conditions: HepG2 Attagene cis-reporter, FoxO element, mRNA; actives raise or lower the signal
Procedure, shortened: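 HepG2, transient MRTU transfection (cis element, endogenous TFs). Dose 24 h. TriZol RNA → oligo(dT) RT → PCR → 6-FAM primer extension → HpaI cut → CE. Gain/loss vs DMSO.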

[11] = ATG_GATA_CIS: Attagene CIS-FACTORIAL HepG2 Assay for human GATA Binding Protein (AID 2282944); conditions: HepG2 GATA cis-element reporter, Attagene multiplex mRNA; actives raise or lower the signal
Procedure, shortened: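 Transient MRTU transfection, HepG2, 24 h compound exposure. Total RNA → oligo(dT) RT → PCR → 6-FAM primer extension → HpaI cut → CE. Bidirectional fit vs DMSO.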

[12] = ATG_M_32_CIS: Attagene CIS-FACTORIAL HepG2 Assay for M32 Transcription Factor (Internal Marker) (AID 2282949); conditions: HepG2 Attagene cis-factorial M32 reporter, mRNA; actives raise or lower the signal;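 also: background control marker of the multiplexed CIS panel rather than a real target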
Procedure, shortened: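 Fluorescent capillary electrophoresis peaks of HpaI-digested, FAM-labelled RT-PCR reporter products give the signal. Source: transiently transfected human liver HepG2 cells, 24 h after chemical dosing; bidirectional fitting against DMSO.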

[13] = ATG_PXRE_CIS: Attagene CIS-FACTORIAL HepG2 Assay for human Pregnane X Receptor Element (PXRE) (AID 2282957); conditions: HepG2 Attagene CIS-FACTORIAL PXRE reporter, mRNA; actives raise or lower the signal
Procedure, shortened: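 HepG2 cells transiently transfected with cis-regulated multiple reporter transcription units; endogenous factor activity measured as reporter mRNA 24 h after dosing. RT-PCR, fluorescent primer extension, HpaI digestion, capillary electrophoresis; bidirectional fit versus DMSO baseline.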

[14] = ATG_Sox_CIS: Attagene CIS-FACTORIAL HepG2 Assay for human SRY-box transcription factor (SOX) (AID 2282960); conditions: HepG2 Attagene cis-factorial SOX reporter, mRNA; actives raise or lower the signal
Procedure, shortened: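 Transient MRTU transfection of HepG2; 24 h compound incubation; TriZol RNA, oligo(dT) RT, PCR, 6-FAM primer extension, HpaI cut, CE. Bidirectional fit, DMSO = baseline.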

[15] = target: Transcription factor Sp1 (Homo sapiens) (UniProt P08047); assay: ATG_Sp1_CIS: Attagene CIS-FACTORIAL HepG2 Assay for human Specificity Protein 1 (Sp1) (AID 2282961); conditions: HepG2 Sp1 cis-reporter transcription, actives raise or lower the signal
Procedure, shortened: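 Endogenous Sp1 activity was gauged in human liver HepG2 cells bearing transfected reporter units under a cis-regulating promoter. After 24 h dosing, reporter mRNA was quantified by RT-PCR with capillary electrophoresis, and activity fitted bidirectionally versus DMSO.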

[16] = ATG_SREBP_CIS: Attagene CIS-FACTORIAL HepG2 Assay for human Sterol Regulatory Element Binding (SREBP) (AID 2282962); conditions: HepG2 Attagene cis-factorial SREBP reporter, mRNA; actives raise or lower the signal
Procedure, shortened: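 mRNA induction of transfected cis-promoter reporters in HepG2 cells, 24 h post-dose. Detection: RT-PCR with 6-FAM-labelled products, HpaI digest, capillary electrophoresis. DMSO served as negative control and baseline.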

[17] = target: Signal transducer and activator of transcription 3 (Homo sapiens) (UniProt P40763); assay: ATG_STAT3_CIS: Attagene CIS-FACTORIAL HepG2 Assay for human Signal Transducer and Activator of Transcription 3 (STAT3) (AID 2282963); conditions: HepG2, Attagene cis-factorial STAT3 reporter transcription; actives raise or lower the signal
Procedure, shortened: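 Endogenous STAT3-responsive cis-element activity was read in transiently transfected HepG2 cells after 24 h treatment. Reporter transcripts were quantified via RT-PCR and capillary electrophoresis, with DMSO as negative control and bidirectional curve fitting.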

[18] = ATG_TA_CIS: Attagene CIS-FACTORIAL HepG2 Assay for human TA Basal Promoter (AID 2282964); conditions: HepG2 Attagene CIS-factorial TA basal promoter reporter; actives raise or lower the signal
Procedure, shortened: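 Read-out: fluorescent reporter-transcript fragments resolved by capillary electrophoresis after RT-PCR and HpaI digestion. Source: HepG2 cells carrying transiently transfected multi-reporter cis constructs, treated 24 h. Endpoint fitted bidirectionally relative to DMSO.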

[19] = ATG_TCF_b_cat_CIS: Attagene CIS-FACTORIAL HepG2 Assay for human T-Cell-Factor with beta-catenin (TCF/b-cat) (AID 2282965); conditions: HepG2 TCF/beta-catenin cis-reporter transcription, actives raise or lower the signal
Procedure, shortened: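 Endogenous transcription factor activity is captured through cis-promoter reporter constructs transiently introduced into human HepG2 liver cells. Induced reporter mRNA is measured after 24 h and fitted bidirectionally relative to DMSO.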

[20] = ATG_TGFb_CIS: Attagene CIS-FACTORIAL HepG2 Assay for human Transforming Growth Factor (TGF) (AID 2282967); conditions: HepG2 Attagene CIS TGFb reporter, mRNA transcription; actives raise or lower the signal
Procedure, shortened: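 Transient MRTU transfection of HepG2 (FuGene 6). Dose 24 h. TriZol RNA, oligo(dT) RT, PCR, 6-FAM primer extension, HpaI cut, CE. Bidirectional fit, DMSO = baseline.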

Measured: AC50

Sequence of Hepatocyte nuclear factor 3-beta (Homo sapiens) (Q9Y261 whole entry, looked up): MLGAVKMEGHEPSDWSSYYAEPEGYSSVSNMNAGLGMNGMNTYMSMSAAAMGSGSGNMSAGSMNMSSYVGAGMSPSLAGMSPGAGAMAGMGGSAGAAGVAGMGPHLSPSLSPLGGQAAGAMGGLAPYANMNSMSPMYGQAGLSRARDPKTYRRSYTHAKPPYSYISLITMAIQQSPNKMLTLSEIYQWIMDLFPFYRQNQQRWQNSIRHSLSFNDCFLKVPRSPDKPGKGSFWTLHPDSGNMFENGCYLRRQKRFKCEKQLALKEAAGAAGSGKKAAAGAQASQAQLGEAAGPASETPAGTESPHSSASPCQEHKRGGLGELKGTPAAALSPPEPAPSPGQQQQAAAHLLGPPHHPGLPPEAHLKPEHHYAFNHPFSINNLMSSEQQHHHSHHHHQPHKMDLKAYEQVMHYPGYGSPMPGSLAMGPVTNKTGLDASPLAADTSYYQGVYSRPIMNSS
Sequence of Transcription factor Sp1 (Homo sapiens) (P08047 whole entry, looked up): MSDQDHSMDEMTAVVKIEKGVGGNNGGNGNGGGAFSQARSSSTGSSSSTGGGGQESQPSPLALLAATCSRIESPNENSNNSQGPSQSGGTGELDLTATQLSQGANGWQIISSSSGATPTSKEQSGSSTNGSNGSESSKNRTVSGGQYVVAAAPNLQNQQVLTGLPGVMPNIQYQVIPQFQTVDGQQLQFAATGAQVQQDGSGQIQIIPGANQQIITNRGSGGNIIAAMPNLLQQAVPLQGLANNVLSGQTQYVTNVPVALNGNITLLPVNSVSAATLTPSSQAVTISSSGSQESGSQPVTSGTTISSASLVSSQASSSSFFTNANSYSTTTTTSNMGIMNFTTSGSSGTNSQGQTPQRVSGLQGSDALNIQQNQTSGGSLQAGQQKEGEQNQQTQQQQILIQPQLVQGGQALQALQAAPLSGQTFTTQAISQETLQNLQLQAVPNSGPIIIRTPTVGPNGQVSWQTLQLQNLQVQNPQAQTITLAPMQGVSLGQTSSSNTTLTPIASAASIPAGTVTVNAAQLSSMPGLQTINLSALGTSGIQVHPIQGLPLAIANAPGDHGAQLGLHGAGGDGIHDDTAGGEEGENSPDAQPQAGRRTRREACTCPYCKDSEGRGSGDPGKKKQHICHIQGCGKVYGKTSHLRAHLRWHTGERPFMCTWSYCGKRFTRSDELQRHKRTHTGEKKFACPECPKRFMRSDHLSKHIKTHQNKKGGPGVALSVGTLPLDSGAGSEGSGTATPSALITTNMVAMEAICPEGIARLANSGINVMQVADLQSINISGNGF
Sequence of Transcription factor E2F1 (Homo sapiens) (Q01094 whole entry, looked up): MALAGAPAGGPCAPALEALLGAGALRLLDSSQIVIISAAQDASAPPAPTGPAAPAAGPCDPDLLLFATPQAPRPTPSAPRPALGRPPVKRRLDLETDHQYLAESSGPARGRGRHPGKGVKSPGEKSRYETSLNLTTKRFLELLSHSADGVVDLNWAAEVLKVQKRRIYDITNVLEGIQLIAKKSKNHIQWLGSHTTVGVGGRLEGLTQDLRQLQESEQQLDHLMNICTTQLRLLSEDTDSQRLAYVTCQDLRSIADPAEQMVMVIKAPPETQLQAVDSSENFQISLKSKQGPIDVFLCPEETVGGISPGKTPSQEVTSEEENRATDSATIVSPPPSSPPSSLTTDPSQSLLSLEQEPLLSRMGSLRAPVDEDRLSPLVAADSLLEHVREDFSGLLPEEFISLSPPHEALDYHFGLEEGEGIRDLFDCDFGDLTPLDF
Sequence of Signal transducer and activator of transcription 3 (Homo sapiens) (P40763 whole entry, looked up): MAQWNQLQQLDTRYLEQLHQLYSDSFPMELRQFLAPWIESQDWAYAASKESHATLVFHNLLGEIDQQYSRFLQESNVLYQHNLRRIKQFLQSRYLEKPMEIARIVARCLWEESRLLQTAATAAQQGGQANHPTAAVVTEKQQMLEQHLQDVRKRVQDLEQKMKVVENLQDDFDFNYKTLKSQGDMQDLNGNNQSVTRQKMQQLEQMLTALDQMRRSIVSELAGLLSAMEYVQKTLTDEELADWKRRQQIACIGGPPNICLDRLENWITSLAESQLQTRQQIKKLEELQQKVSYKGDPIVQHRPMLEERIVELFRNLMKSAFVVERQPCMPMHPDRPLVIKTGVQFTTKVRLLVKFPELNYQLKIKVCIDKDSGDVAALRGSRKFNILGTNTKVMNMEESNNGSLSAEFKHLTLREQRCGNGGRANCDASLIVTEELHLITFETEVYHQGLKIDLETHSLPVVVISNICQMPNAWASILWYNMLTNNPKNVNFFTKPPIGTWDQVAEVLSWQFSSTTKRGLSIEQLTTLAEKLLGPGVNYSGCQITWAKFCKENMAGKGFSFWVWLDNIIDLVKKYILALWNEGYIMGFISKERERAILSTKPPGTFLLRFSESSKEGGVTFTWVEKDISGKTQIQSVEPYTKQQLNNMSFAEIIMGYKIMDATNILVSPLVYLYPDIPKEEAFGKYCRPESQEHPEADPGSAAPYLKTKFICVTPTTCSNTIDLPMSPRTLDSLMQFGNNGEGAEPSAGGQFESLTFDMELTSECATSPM

COC(C)(C)CCC[C@H](C)C/C=C/C(C)=C/C(=O)OC(C)C
active: [2] 72.9 µM | [4] 84.6 µM | [13] 1.43 µM
inactive: all other assays above

C[N+](=O)[O-]
inactive: all assays above

CCCCOC(=O)CCC(=O)OCCCC
inactive: all assays above

COc1ncc(F)c2nc(S(=O)(=O)Nc3c(F)cccc3F)nn12
active: [13] 15.3 µM
inactive: all other assays above

CC1(C)C(=O)NC(=O)NC1=O
inactive: all assays above

Cc1ccccc1CCl
inactive: all assays above

ClCCCCCCCl
inactive: all assays above

CCC(=O)c1ccc(Cl)cc1
inactive: all assays above

Cc1ccc(OP(=O)(Oc2ccc(C)cc2)Oc2ccc(C)cc2)cc1 (tested in a mixture with another compound)
active: [2] 9.36 µM | [13] 0.519 µM
inactive: all other assays above

O=C(O)CCCc1ccc(N(CCCl)CCCl)cc1
active: [2] 112 µM | [19] 143 µM
inactive: all other assays above

O=C=Nc1ccccc1
active: [13] 11.7 µM
inactive: all other assays above

CC1(C)CC(=O)CC(C)(C)N1[O]
active: [13] 33.2 µM
inactive: all other assays above

ClCC(Cl)Cl
inactive: all assays above

CC1CCCC1.[C-]#[O+].[C-]#[O+].[C-]#[O+].[Mn]
active: [6] 16.8 µM
inactive: all other assays above
